The source of these data is PubChem BioAssay.

For assay [1], the system named is Wnt5a (protein binding on small-molecule microarray). In words: Wnt5a binders on small-molecule microarray, primary screen, biophysical, 635/667 nm fluorescence (AID 1142).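 Further: fluorescence read at 667 nm with signal to noise per printed feature.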 Particulars: 635 nm fluorescence, higher = more signal.
The nature of assay [2]: cell viability in Huh7 cells, primary screen, cytotoxicity control for HCV replication inhibitor project, CellTiter-Glo luminescence, basal, 48 h (AID 1143).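 Further: Huh7 hepatoma cells carrying a hepatitis C replication reporter with no stimulus; test concentration not given here.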 Particulars: Huh7 HCV replicon, higher = more signal, called active from +8 up or from −8 down.
The nature of assay [3]: P. aeruginosa biofilm formation inhibitors, primary screen, PAO1 strain, BacTiter-Glo luminescence, LB-PBS (AID 1144). The settings on record: 12 h, higher = more signal.
Assay [4] is described as follows: CREB reporter modulators without forskolin, primary screen, cell-based, PC12, CRE-LacZ reporter, unstimulated (AID 1145). Particulars: no forskolin, luminescence, 4.5 h, higher = more signal, called active from +8 up or from −8 down.
A short description of assay [5]: CREB reporter modulators under forskolin, primary screen, cell-based, PC12, CRE-LacZ reporter, forskolin-stimulated (AID 1146).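 Further: PC12 cells with 6xCRE LacZ reporter stimulated by forskolin 10 µM; beta-galactosidase reporter signal reflecting CREB driven transcription.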 Particulars: luminescence, 4.5 h, higher = more signal, called active from +8 up or from −8 down.
Assay [6] addresses Streptavidin (Streptomyces avidinii) (UniProt P22629). In words: streptavidin binders on small-molecule microarray, primary screen, artefact control for SMM compound annotation, biophysical, 635/667 nm fluorescence (AID 1147).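 Further: signal reflects streptavidin binding to arrayed compounds as a control protein.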 Particulars: streptavidin binding, higher = more signal.
The nature of assay [7]: small-molecule binders of probe aInhba, primary screen, biochemical, small-molecule microarray, 635/667 nm fluorescence (AID 1148).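 Further: score merges 667nm spot fluorescence with signal-to-noise for antibody binding to printed compounds.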 Particulars: higher = more signal.
For assay [8], the target named is Torsin-1A (Homo sapiens) (UniProt O14656). The assay can be described thus: torsin A binders from cell lysate, primary screen, small-molecule microarray, wild-type, 635/667 nm (AID 1149). Particulars: COS7 hTOR1A-WT lysate, 635 nm fluorescence, higher = more signal.
Chain of Torsin-1A (Homo sapiens) (O14656 whole entry, looked up): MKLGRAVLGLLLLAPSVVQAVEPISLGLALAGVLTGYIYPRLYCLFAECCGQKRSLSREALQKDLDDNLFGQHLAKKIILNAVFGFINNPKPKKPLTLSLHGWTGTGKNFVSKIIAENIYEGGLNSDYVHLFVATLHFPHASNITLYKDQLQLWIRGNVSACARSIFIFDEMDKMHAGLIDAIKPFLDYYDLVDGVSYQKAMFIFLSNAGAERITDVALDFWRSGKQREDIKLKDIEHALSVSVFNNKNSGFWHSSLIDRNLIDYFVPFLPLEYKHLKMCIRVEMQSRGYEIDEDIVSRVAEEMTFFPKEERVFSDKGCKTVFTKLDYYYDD
Assay [9] has the same target. In words: small-molecule binders of mutant TOR1A in lysate, primary screen, cell lysate, small-molecule microarray, COS7 lysate, 635/667 nm fluorescence (AID 1150).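 Further: score pools 667 nm emission and signal to noise measuring lysate protein binding.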 Particulars: COS7 hTOR1A mutant lysate, 635 nm fluorescence, higher = more signal.
In assay [10] the test system is Sonic hedgehog protein (Shh). In words: small-molecule binders of Shh protein, primary screen, biochemical, small-molecule microarray, 635/667 nm fluorescence (AID 1151).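 Further: Shh protein binding to compounds spotted on small-molecule microarray slides; score combines spot fluorescence intensity with signal-to-noise across triplicate slides.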 Particulars: small-molecule microarray binding, 635 nm fluorescence; higher = more signal.
A short description of assay [11]: E. coli DRC41 culture turbidity changes, primary screen, E. coli filamentation inducer project, strain DRC41, OD650, 48 h (AID 1152).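 Further: E. coli MC1000 strain DRC41 lacking acrAB efflux pump and sulA.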 Particulars: E. coli DRC41 (acrAB sulA), higher = more signal, called active from +8 up or from −8 down.
Assay [12] can be described thus: small-molecule binders of probe aLefty1, primary screen, biochemical, small-molecule microarray, 635/667 nm fluorescence (AID 1153).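 Further: score merges spot fluorescence with signal-to-noise ratio from the scanned slide images.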 The settings on record: higher = more signal.
Assay [13] is described as follows: PSAC antagonists in infected red cells, primary screen, cell-based, P. falciparum Indochina, OD700, 1 h (AID 1154). The settings on record: P. falciparum Indochina infected RBC osmotic lysis, higher = more signal, called active from +8 up or from −8 down.
A short description of assay [14]: PSAC antagonists in infected red cells, primary screen, cell-based, P. falciparum Indochina, OD700, 2 h (AID 1155).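 Further: lysis reports solute entry through the parasite surface anion channel PSAC; channel blockers reduce lysis of infected cells.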 Particulars: P. falciparum Indochina infected erythrocytes, osmotic lysis OD700; higher = more signal, called active from +8 up or from −8 down.
Assay [15] is described as follows: osmotic lysis modulators in infected erythrocytes, primary screen, PSAC antagonist project, cell-based, P. falciparum Indochina, OD700, 3 h (AID 1156). The settings on record: higher = more signal, called active from +8 up or from −8 down.
The nature of assay [16]: PSAC antagonists in infected red cells, primary screen, cell-based, P. falciparum Indochina, OD700, 18 h (AID 1157). Particulars: P. falciparum Indochina infected erythrocytes, osmotic lysis OD700, 18 h; higher = more signal, called active from +8 up or from −8 down.
Assay [17] is described as follows: modulators of S6 phosphorylation in cells, primary screen, cell-based, A549, cytoblot, luminescence, serum-stimulated (AID 1158).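 Further: serum-stimulated A549 lung adenocarcinoma cells; signal is phosphorylated S6 detected by cytoblot immunostaining with HRP secondary.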 Particulars: A549 phospho-S6 cytoblot, 5 h, higher = more signal.
Assay [18] concerns the target NADPH oxidase 2 (Homo sapiens) (UniProt P04839). The assay can be described thus: NOX2-dependent H2O2 signal modulators, primary screen, NOX inhibitor project, cell-based, HEK293-NOX2, PMA-stimulated, Amplex Red fluorescence (AID 1159). Further: test concentration not given here. Particulars: 45 min, higher = more signal, called active from +8 up or from −8 down.
In assay [19] the target is NADPH oxidase 4 (Homo sapiens) (UniProt Q9NPH5). In words: NOX4-dependent H2O2 signal modulators, primary screen, NOX inhibitor project, cell-based, HEK293-NOX4, tetracycline-induced, Amplex Red fluorescence (AID 1160). The settings on record: 45 min, higher = more signal, called active from +8 up or from −8 down.
Chain of NADPH oxidase 4 (Homo sapiens) (Q9NPH5 whole entry, looked up): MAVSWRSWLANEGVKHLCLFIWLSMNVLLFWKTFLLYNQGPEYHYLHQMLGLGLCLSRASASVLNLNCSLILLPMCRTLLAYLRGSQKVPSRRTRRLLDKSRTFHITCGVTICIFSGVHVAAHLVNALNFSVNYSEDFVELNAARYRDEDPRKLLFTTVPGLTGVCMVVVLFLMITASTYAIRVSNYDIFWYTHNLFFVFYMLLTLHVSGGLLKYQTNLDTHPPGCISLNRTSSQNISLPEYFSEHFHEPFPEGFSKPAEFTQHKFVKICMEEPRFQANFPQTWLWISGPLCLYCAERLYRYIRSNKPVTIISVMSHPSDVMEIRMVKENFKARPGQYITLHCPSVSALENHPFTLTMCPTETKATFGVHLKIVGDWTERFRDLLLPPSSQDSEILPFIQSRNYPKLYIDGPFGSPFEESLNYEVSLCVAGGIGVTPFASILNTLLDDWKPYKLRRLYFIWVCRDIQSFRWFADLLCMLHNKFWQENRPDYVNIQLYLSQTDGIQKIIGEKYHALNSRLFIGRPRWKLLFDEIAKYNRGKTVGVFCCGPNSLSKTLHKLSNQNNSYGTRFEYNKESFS
Assay [20] concerns the target NADPH oxidase 5 (Homo sapiens) (UniProt Q96PH1). In words: NOX5-dependent H2O2 signal modulators, primary screen, NOX inhibitor project, cell-based, HEK293-NOX5, Amplex Red fluorescence (AID 1161). Particulars: HEK293-NOX5, ionomycin, 45 min, higher = more signal.

Each structure is given as a SMILES string. Activity calls are given as the source filed them. Unless noted, how the calls were made is not given here.

Chain of NADPH oxidase 5 (Homo sapiens) (Q96PH1 whole entry, looked up): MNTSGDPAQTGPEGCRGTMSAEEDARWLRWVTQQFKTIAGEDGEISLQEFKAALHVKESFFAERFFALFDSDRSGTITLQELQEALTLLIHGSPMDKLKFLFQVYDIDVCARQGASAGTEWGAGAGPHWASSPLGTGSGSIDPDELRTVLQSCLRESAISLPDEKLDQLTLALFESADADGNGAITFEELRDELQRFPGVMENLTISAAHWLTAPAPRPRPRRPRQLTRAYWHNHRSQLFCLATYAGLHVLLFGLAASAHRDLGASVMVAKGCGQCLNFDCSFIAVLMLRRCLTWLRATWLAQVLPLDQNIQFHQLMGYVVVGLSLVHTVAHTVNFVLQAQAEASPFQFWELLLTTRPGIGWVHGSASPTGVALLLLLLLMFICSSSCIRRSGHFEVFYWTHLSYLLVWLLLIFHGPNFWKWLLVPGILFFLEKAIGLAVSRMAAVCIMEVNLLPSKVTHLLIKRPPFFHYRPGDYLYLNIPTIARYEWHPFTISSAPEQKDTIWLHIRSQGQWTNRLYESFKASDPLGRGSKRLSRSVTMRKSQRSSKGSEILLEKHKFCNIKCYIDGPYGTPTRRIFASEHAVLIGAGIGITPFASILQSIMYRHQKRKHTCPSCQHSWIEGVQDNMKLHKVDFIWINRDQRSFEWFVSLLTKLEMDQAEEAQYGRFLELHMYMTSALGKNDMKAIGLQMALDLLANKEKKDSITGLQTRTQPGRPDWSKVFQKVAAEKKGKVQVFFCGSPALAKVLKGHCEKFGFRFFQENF
Chain of NADPH oxidase 2 (Homo sapiens) (P04839 whole entry, looked up): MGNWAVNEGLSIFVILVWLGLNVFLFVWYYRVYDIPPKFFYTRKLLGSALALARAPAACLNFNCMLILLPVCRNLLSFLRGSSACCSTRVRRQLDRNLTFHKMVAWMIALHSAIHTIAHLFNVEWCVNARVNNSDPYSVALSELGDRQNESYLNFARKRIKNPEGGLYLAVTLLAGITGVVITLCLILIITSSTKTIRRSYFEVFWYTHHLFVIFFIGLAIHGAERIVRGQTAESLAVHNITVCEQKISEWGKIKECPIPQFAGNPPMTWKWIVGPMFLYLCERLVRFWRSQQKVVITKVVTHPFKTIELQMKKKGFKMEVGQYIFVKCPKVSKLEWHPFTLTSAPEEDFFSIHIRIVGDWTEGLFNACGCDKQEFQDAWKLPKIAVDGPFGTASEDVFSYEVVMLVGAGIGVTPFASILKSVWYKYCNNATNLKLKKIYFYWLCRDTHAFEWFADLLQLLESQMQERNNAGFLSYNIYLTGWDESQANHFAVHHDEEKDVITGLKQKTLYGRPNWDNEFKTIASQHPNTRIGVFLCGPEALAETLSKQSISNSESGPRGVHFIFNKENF
Chain of Streptavidin (Streptomyces avidinii) (P22629 whole entry, looked up): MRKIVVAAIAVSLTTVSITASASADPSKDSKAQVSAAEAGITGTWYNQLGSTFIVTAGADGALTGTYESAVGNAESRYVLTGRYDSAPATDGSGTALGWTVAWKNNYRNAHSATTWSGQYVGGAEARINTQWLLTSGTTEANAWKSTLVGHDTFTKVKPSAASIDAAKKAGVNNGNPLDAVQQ

Take `CC1=C([C@H](O)CCc2ccccc2)[C@H](CO)n2c(=O)n(-c3ccccc3)c(=O)n2C1`: the composite z-score in assay [1] was -0.0682; in [6], -0.141; in assay [7] it was -0.202; with Torsin-1A (Homo sapiens) [8], 0.217; in the assay with Torsin-1A (Homo sapiens) [9], -0.485; in assay [10], 0.359. Further, the composite z-score in [12] is -0.06. Also, the z-score is -1.13 (inactive) in assay [2]; -1.21 (inactive) in [3]; 0.399 (inactive) in assay [4]; 0.0978 (inactive) in assay [5]; 2.91 (inactive) in assay [11]; 1.44 (inactive) in assay [13]. The z-score was -0.657 (inactive) in assay [14]; -0.237 (inactive) in [15]; -1.48 (inactive) in assay [16]; 1.77 in assay [17]; -0.53 (inactive) in [18]; -0.429 (inactive) in assay [19]. The molecule further gave a z-score in assay [20] of 0.218.

Regarding `COc1ccc([Si](C)(C)[C@H]2[C@H](CC(=O)N3Cc4ccccc4C[C@H]3CO)O[C@@]3(C(=O)N(C)c4ccccc43)[C@@H]2C)cc1`, the composite z-score in assay [1] is 0.26; in assay [6], 0.783; in [7], 0.0342; in the assay with Torsin-1A (Homo sapiens) [8] it was 1.28; with Torsin-1A (Homo sapiens) [9], 1.91; in assay [10], 2.07. In [12], this molecule returned a composite z-score of 0.384. The z-score is -7.33 (inactive) in assay [2]; 0.458 (inactive) in assay [3]; 5.61 (inactive) in assay [4]; -1.92 (inactive) in assay [5]; -0.614 (inactive) in assay [11]; 13.2 (active) in assay [13]. Besides, the z-score in [14] is 1.16 (inactive); in [15] it was 2.37 (inactive); in [16], -0.925 (inactive); in assay [17] it was 0.867; in [18] it was -3.27 (inactive); in [19] it was -1.45 (inactive). The same molecule had a z-score in [20] of -1.91.

With `C=C(CCCC)/C(=C/C[C@H](OC(C)=O)c1cccc(OCCO)c1)c1cnc2ccccc2c1`, the composite z-score in [1] is 0.0596; in [6], 0.247; in [7], -0.208; in the assay with Torsin-1A (Homo sapiens) [8] it was -0.268; in the assay with Torsin-1A (Homo sapiens) [9], -0.348; in assay [10], 0.477. The same molecule had a composite z-score in assay [12] of -0.193. Also, the z-score in assay [2] was -0.717 (inactive); in [3], 0.768 (inactive); in [4] it was 7.36 (inactive); in assay [5], -0.134 (inactive); in assay [11], 0.186 (inactive); in assay [13], 23.7 (active). Moreover, the z-score in assay [14] is 6.09 (inactive); in [15], 1.94 (inactive); in assay [16], 1.34 (inactive); in assay [17], -0.33; in assay [18] it was -0.532 (inactive); in assay [19], -0.294 (inactive). The molecule further had a z-score in assay [20] of -1.76.

On to `COc1ccc([Si](C)(C)[C@H]2[C@H](CC(=O)N3Cc4ccccc4C[C@H]3CO)O[C@@]3(C(=O)N(c4ccccc4)c4ccccc43)[C@@H]2C)cc1`, for which the composite z-score in assay [1] stood at 0.479; in [6], 0.968; in assay [7] it was 0.0342; in the assay with Torsin-1A (Homo sapiens) [8] it was 1.57; with Torsin-1A (Homo sapiens) [9], 0.862; in assay [10], 2.04. Further, in assay [12], the composite z-score turned out to be 0.701. In addition, the z-score in assay [2] is -5.64 (inactive); in [3] it was 0.449 (inactive); in assay [4], 3.6 (inactive); in assay [5] it was -1.16 (inactive); in [11] it was 0.968 (inactive); in assay [13], 11.9 (active). The z-score is 2.16 (inactive) in [14]; 1.24 (inactive) in assay [15]; 1.09 (inactive) in [16]; 1.35 in assay [17]; -1.56 (inactive) in [18]; -0.499 (inactive) in assay [19]. Further, in [20], the z-score was -2.51.
